Screens: PubChem, Sanford-Burnham Center for Chemical Genomics
APOBEC3A inh – inhibitors of human APOBEC3A DNA deaminase; P31941; recombinant A3A, FAM/TAMRA ssDNA deamination fluorescence; inhibition, % at 20 µM; hit rate 0.41% among 330,000;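 active means at least 40% inhibition at 20 µM here, with at most 30% in a related deaminase screen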
eIF4H FP inh – inhibitors of RNA binding by human eIF4H; hit rate 0.94% among 290,000; Q15056; AID 2012; eIF4H fluorescence polarization binding assay; inhibition, % at 35 µM;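 further: calls also rest on retests at 20 µM and on dose response follow-up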
PABP1 MLLE inh – inhibitors of microRNA-mediated deadenylation, human PABP1 MLLE binding. GST-MLLE / FITC-PAM2 fluorescence polarization. hit rate 0.36% among 360,000. P11940. inhibition, % at 20 µM; in the data active means inhibition above about 35%, passing the limit was not always enough
PABP polyA inh – blocks human PABP binding to poly(A) RNA. calls only at 35 µM. AID 2014. fluorescence polarization. P11940. hit rate 1% among 290,000;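 further: calls also rest on retests at 20 µM and on dose response follow-up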
PHOSPHO1 block – PHOSPHO1 (human) inhibition; inhibition, % at 13.3 µM; recombinant PHOSPHO1, absorbance phosphatase assay; hit rate 1.1% among 290,000; Q8TCT1; in the data active means inhibition above about 60%
APOBEC3G inh – blocks human APOBEC3G single-stranded DNA deamination | Q9HC16 | recombinant A3G, ssDNA deamination FAM/TAMRA fluorescence | inhibition, % at 20 µM | hit rate 0.28% among 330,000;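 active means inhibition of at least 40% at 20 µM, with no more than 30% in the related APOBEC3A deaminase screen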
Target sequence (Q9HC16 whole entry, looked up): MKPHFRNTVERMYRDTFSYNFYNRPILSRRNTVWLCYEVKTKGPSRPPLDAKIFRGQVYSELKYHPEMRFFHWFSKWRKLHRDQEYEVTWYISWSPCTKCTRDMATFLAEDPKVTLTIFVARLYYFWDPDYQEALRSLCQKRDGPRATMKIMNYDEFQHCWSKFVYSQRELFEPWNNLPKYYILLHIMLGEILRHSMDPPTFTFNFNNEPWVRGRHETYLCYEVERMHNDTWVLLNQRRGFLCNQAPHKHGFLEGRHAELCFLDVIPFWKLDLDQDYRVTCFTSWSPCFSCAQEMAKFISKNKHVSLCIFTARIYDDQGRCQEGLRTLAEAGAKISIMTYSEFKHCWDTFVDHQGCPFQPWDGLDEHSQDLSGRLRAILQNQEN
Of the large screens only hits and unclear results are named; the others gave an inactive call. This is a sample that favours compounds with a hit; in the whole collection about 2.6% have one here. Unless noted, how the calls were made is not given here.

COP(=S)(OC)Oc1ccc(Sc2ccc(OP(=S)(OC)OC)cc2)cc1	PABP1 MLLE inh 36 (no result: APOBEC3A inh, eIF4H FP inh, PABP polyA inh, PHOSPHO1 block, APOBEC3G inh)
CCCCN1C(=O)/C(=C\c2ccco2)C(=O)N(CCc2ccccc2)C1=O	eIF4H FP inh inconclusive, PABP polyA inh active
CC(C)c1ccccc1NC1=NCCCS1	none
CC(C)c1onc(C(=O)N2CCC3(CC2)OCCO3)c1[N+](=O)[O-]	PHOSPHO1 block 64
COc1ccc(CN2C(=O)NC(=O)/C(=C/c3cc(OC)c(OC)c(OC)c3)C2=O)cc1	eIF4H FP inh inconclusive, PABP polyA inh active
CCOc1ccc(NC(=O)N2C[C@H]3C[C@@H](C2)c2cccc(=O)n2C3)cc1	none
COc1ccccc1-n1c(-c2ccccc2Br)nc2ccccc2c1=O	none
CN1C(=O)C(=Cc2sc(=O)n(-c3ccccc3)c2N2CCCCC2)C(=O)N(C)C1=O	eIF4H FP inh inconclusive, PABP polyA inh inconclusive (no result: APOBEC3A inh, APOBEC3G inh)
COC(=O)COc1ccc(/C=C2\C(=O)NC(=S)N(c3ccc(C)cc3)C2=O)cc1OC	none
CCN(CC)C(=O)c1ccc2c(c1)C1C=CCC1C(C(=O)O)N2 (stereo unspecified)	eIF4H FP inh 85, PABP polyA inh active
O=[N+]([O-])c1ccc(C(c2ccc([N+](=O)[O-])cc2)c2ccc([N+](=O)[O-])cc2)cc1	none (no result: APOBEC3A inh, eIF4H FP inh, PABP polyA inh, PHOSPHO1 block, APOBEC3G inh)
Cc1ccc(N2C(=O)NC(=O)C3(Cc4ccccc4N4CCN(c5ccccc5)CC43)C2=O)cc1 (stereo unspecified)	PHOSPHO1 block 72
CN1C(=O)C(=Cc2ccc(-c3cccc(Cl)c3)o2)C(=O)N(C)C1=O	none (no result: PABP1 MLLE inh)
O=C(NC(=S)N1C[C@H]2C[C@H](C1)c1cccc(=O)n1C2)c1ccc(Cl)cc1	PABP1 MLLE inh 42
O=S1(=O)CCN(CCc2c[nH]c3ccccc23)CC1	eIF4H FP inh active, PABP polyA inh active
O=C1NC(=O)C(=Cc2cc3c(cc2[N+](=O)[O-])OCO3)C(=O)N1	eIF4H FP inh 98, PABP polyA inh active
C=CCn1c(O)c(C=Nc2ccc(N(CC)CC)cc2)c(=O)[nH]c1=O	eIF4H FP inh 54, PABP polyA inh active
CN(C)P(=NC(=S)c1cccn1C)(N(C)C)N(C)C	PABP1 MLLE inh 37
O=C(c1ccc2c3c(cccc13)CC2)C1CCCN(Cc2ncc[nH]2)C1 (stereo unspecified)	none
CCN(CC)C(=O)c1ccc2c(c1)C1C(Cl)C(Sc3ccccc3[N+](=O)[O-])CC1C(C(=O)O)N2 (stereo unspecified)	eIF4H FP inh 90, PABP polyA inh active
CCOC(=O)C1CCN(/C=C2\C(=O)NC(=S)N(CC)C2=O)CC1	PHOSPHO1 block 62
COc1ccc(N=Cc2c(O)n(Cc3ccccc3)c(=S)[nH]c2=O)c(OC)c1	eIF4H FP inh inconclusive, PABP polyA inh inconclusive
CCOc1cccc(N2C(=O)CC(=O)NC2=O)c1	none
O=C1c2ccccc2-c2cccc3cccc1c23	PABP1 MLLE inh 55 (no result: APOBEC3A inh, eIF4H FP inh, PABP polyA inh, PHOSPHO1 block, APOBEC3G inh)
Cc1ccc(N2C(=O)CC(=O)NC2=O)cc1Cl	none (no result: PHOSPHO1 block)
C=Cn1ccnc1P(=S)(c1ccc(Cl)cc1)c1nccn1C=C	none
Cc1ccc(N2C(=O)NC(=O)/C(=C\c3cccn3C(C)(C)C)C2=O)cc1	PHOSPHO1 block 60
O=C1NC(=O)C(CCc2ccncc2)(CCc2ccncc2)C(=O)N1CCc1ccccc1	PHOSPHO1 block 63
CCOP(=O)(OCC)C(NC(=O)CN1C(=O)c2ccccc2S1(=O)=O)C(Cl)(Cl)Cl (stereo unspecified)	none
COc1ccc(/C=C2/C(=O)NC(=O)N(c3ccc(C)c(C)c3)C2=O)cc1CN1C(=O)c2ccccc2C1=O	eIF4H FP inh 50, PABP polyA inh active
Cn1cccc1/C=C1\C(=O)NC(=O)N(Cc2ccccc2)C1=O	eIF4H FP inh inconclusive, PABP polyA inh active
CCCCNS(=O)(=O)c1ccc(OCC(=O)N2CCN(Cc3ccc4c(c3)OCO4)CC2)cc1	PHOSPHO1 block 61
O=C1NC2C(O)C(O)C(O)C(O)C2c2cc3c(c(O)c21)OCO3 (stereo unspecified)	none (no result: APOBEC3A inh, eIF4H FP inh, PABP polyA inh, PHOSPHO1 block, APOBEC3G inh)
c1ccc(P(c2ccccc2)c2ccccn2)cc1	PABP1 MLLE inh 39
CCOP(=O)(Cc1cc(C(C)=O)c(C)o1)OCC	PABP1 MLLE inh 40
O=C1c2ccccc2-c2cc3ccccc3cc21	PABP1 MLLE inh 46 (no result: APOBEC3A inh, eIF4H FP inh, PABP polyA inh, PHOSPHO1 block, APOBEC3G inh)
COc1ccc(C(=O)C2CCCN(CC3CCCCC3)C2)cc1OC (stereo unspecified)	none (no result: APOBEC3A inh, eIF4H FP inh, PABP polyA inh, PHOSPHO1 block, APOBEC3G inh)
COc1ccc(Cl)cc1C(=O)C1CCCN(CCO)C1 (stereo unspecified)	none
CC1=C2[C@@H]3OC(=O)[C@H](C)C3CC[C@@]2(C)C=CC1=O (stereo partly specified)	none
N#CC1c2ccccc2-n2nncc2CN1Cc1cc(Cl)cc(Cl)c1 (stereo unspecified)	none (no result: APOBEC3A inh, eIF4H FP inh, PABP polyA inh, PHOSPHO1 block, APOBEC3G inh)
Cn1cccc1/C=C1/C(=O)NC(=O)N(Cc2ccc(F)cc2)C1=O	eIF4H FP inh inconclusive, PABP polyA inh active
CCC(=NCc1cccnc1)c1c(O)n(-c2ccc(C)cc2)c(=O)[nH]c1=O	none
O=C1NC(=O)N(C2CCCCC2)C(=O)C1C1c2ccccc2C(=O)N1Cc1ccccc1 (stereo unspecified)	none
O=C(O)c1ccc2c(c1)C1C(Cl)C(Sc3ccccc3[N+](=O)[O-])CC1C(c1cccc([N+](=O)[O-])c1)N2 (stereo unspecified)	none (no result: APOBEC3A inh, APOBEC3G inh)
Cc1ccc(Sc2ccc(C=C3C(=O)N(C)C(=O)N(C)C3=O)o2)cc1	eIF4H FP inh inconclusive, PABP polyA inh active
Cc1cc(C)cc(N2C(=O)NC(=O)/C(=C\c3cc(C)n(C)c3C)C2=O)c1	eIF4H FP inh inconclusive, PABP polyA inh inconclusive
CN1CCN(c2nc3ccccn3c(=O)c2C=C2C(=O)N(C)C(=O)N(C)C2=O)CC1	eIF4H FP inh inconclusive, PABP polyA inh active
CC(=O)Nc1ccc(CC(=O)N2CCN(Cc3ccccc3)CC2)cc1	eIF4H FP inh 82, PABP polyA inh active
CCCNC(=O)N1CCC2(CC1)OCCO2	PHOSPHO1 block 62
COC(=O)C1=C(c2cccc(OCc3ccccc3)c2)C[C@@H]2CC[C@H]1N2C(=O)NCc1ccc2[nH]ccc2c1	none (no result: eIF4H FP inh, PABP polyA inh, PHOSPHO1 block)
O=C(c1ccc2c3c(cccc13)CC2)C1CCCN(CC2CC2)C1 (stereo unspecified)	PHOSPHO1 block 60
C=CCn1c(O)c(/C(CC)=N/NC(=S)Nc2ccccc2)c(=O)[nH]c1=O	PHOSPHO1 block 67
COc1ccc(CN2C(=O)NC(=O)/C(=C/c3ccc(OC)c(OC)c3OC)C2=O)cc1	eIF4H FP inh 69
COc1ccc2c(C)c(CCC(=O)N3C[C@H]4C[C@@H](C3)c3cccc(=O)n3C4)c(=O)oc2c1	none
CCN1C(=O)NC(=O)/C(=C\c2cn(CC(=O)O)c3ccccc23)C1=O	eIF4H FP inh inconclusive, PABP polyA inh inconclusive (no result: PABP1 MLLE inh)
COc1cc(/C=C2\C(=O)NC(=O)N(c3ccccc3)C2=O)cc(OC)c1OC	none
C=Cn1ccnc1P(=S)(c1ccccc1)c1nccn1C=C	eIF4H FP inh active
